Laboratory results reported in PubChem BioAssay (Tox21).
Records with an inconclusive call do not appear. Unmarked numbers belong to inactive results. Unless noted, calls follow the shape of the full dose curve.

Assay: cAMP Responsive Elements (CRE) small molecule agonists, cell-based qHTS assay (AID 1963590)
Details: CRE-bla HEK293T, beta-lactamase FRET ratio, 3 h; series mostly up to 92.4 µM; activation: at the top concentration
Outline: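 Cells carrying a CRE-driven beta-lactamase reporter (HEK 293T) are seeded, incubated overnight (18 h), and treated with test compounds for 3 h at 37 C; reporter activity is then detected with a FRET substrate after 2 h at room temperature.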
% is scaled to controls: 0 for no effect and ±100 for the full control effect.

SMILES	activation
CN(C)CCOC(=O)C(c1ccccc1)C1(O)CCCC1 (stereo not drawn)	0.563% [at 42.5 µM]
CCCC(=O)O[C@]1(C(=O)CO)CC[C@H]2[C@@H]3CCC4=CC(=O)CC[C@]4(C)[C@H]3[C@@H](O)C[C@@]21C	6.83% [at 42.5 µM]
CCCCCCCCCCCCCCCC(=O)OCC	-0.419%
CC(O)CN (stereo not drawn)	0.558%
O=C(O)Cc1ccc(OCCNC[C@H](O)c2ccccc2)cc1	0.38% [at 42.5 µM]
O=C(O)c1c(Cl)ccc(Cl)c1Cl	-0.679%
CC(=O)c1ccc([N+](=O)[O-])cc1	0.177%
CCCCCCOC(=O)CCCCCCCC(=O)OCCCCCC	1%
Cc1ccccc1N=C(N)N=C(N)N	-1.01%

Assay: cAMP Responsive Elements (CRE) small molecule antagonists, cell-based qHTS assay (AID 1963591; active = well fitted inhibition curve with a large enough effect in the signal ratio in the repeat runs, not every such curve was filed as active; the % refers to the signal ratio)
Details: CRE-bla HEK293T, beta-lactamase FRET ratio; series mostly up to 92.4 µM; activity change, negative = inhibition: at the top concentration
Outline: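 Cells (CRE-bla HEK 293T, DMEM with 10% dialyzed FBS and 25 mM HEPES) are seeded and incubated 18 h. Compounds are added with NKH477 agonist at 0.25 uM final for 3 h, then FRET substrate for 2 h.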

SMILES	activity change, negative = inhibition
CCOC(=O)C1=NN(c2ccccc2)C(=O)C1	10.7%
C=C(C)CS(=O)(=O)O	2.12%
O=C(Cl)c1c(Cl)cccc1Cl	-2.57%
Cc1nc2ccc(CN(C)c3ccc(C(=O)N[C@@H](CCC(=O)O)C(=O)O)s3)cc2c(=O)[nH]1	-2.35% [at 42.4 µM]
CCCCCCCCCCCCCOC(=O)CCSCCC(=O)OCCCCCCCCCCCCC	-14% [at 18.9 µM]
O=C=NCC1CCCC(CN=C=O)C1 (stereo not drawn)	3.13%
OC/C=C/c1ccccc1	6.27%
CC(=O)c1ccc(C)cc1	-0.249%
CC1=C(C(=O)O)N2C(=O)[C@@H](NC(=O)[C@H](N)C3=CCC=CC3)[C@H]2SC1	-1.97% [at 42.4 µM]
CC(C)(C)c1ccc(N)cc1	6.39%
COc1ccc(CCO)cc1	-11.6%
CC(=O)OCC1=C(C(=O)O)N2C(=O)[C@@H](NC(=O)CSc3ccncc3)[C@H]2SC1	11.7% [at 42.4 µM]
COC(=O)C(C)=O	5.52%
SC1CCCC1	0.228%
